The values below come from PubChem BioAssay (NCATS).

Results filed as inconclusive are left out. Activity calls are given as the source filed them. Calls follow the shape of the dose curve; as a rule, active = well fitted curve in either direction with a large enough effect (not every such curve was filed as active); inconclusive = small, poorly fitted or top-dose-only effect, or another doubt; inactive = flat fitted curve, though single readings scatter.

The test addresses Mitogen-activated protein kinase 10 (Mus musculus) (UniProt Q61831). The test is described as follows: JNK3 AlphaScreen Assay (AID 530).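 Also: kinase came from lysate of stimulated human HepG2 cells; signal reports phosphorylation of biotinylated GST-cJun 1-79 at Ser73 with 10 µM ATP.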 Particulars: JNK3 lysate, c-Jun phosphorylation; series mostly up to 57.1 µM. The procedure, abridged: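 Compound titrations were preincubated 15 minutes at room temperature with substrate, antibody and pre-activated JNK3-containing HepG2 lysate. Reactions were started with 10 uM ATP and stopped with EDTA-containing bead buffer for AlphaScreen detection.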
In general terms: Alpha assays give light when donor and acceptor beads are brought close together.
For the compound `COC(=O)[C@@]1(Cc2ccc(F)cc2)[C@H]2c3cc(C(=O)N(C)C)n(Cc4ccc(OC)c(OC)c4)c3C[C@H]2CN1C(=O)c1ccccc1`, the compound was called inactive.
On to `CC(=O)OCC1C2CC[C@H]3C(OCc4ccc(F)cc4C(F)(F)F)OC[C@]4(C)[C@H]3C2=C(CN4C(=O)OC(C)(C)C)[C@H](C)C1COC(C)=O` (stereo partly specified), for which the outcome was inactive.
As for `COC(=O)[C@@]1(Cc2ccccc2)[C@H]2c3cc(C(=O)N4CCCC4)n(CCSCCO)c3C[C@H]2CN1C(=O)c1ccccc1`, the entry is “inactive”; as for `COC(=O)[C@@]1(Cc2ccc(F)cc2)[C@H]2c3cc(C(=O)N4CCCC4)n(Cc4ccc(C(F)(F)F)nc4)c3C[C@H]2CN1C(=O)c1ccccc1`, “inactive”.
Then `CC(C)=C1C(=O)C(c2ccccc2)=C2CN3C(=O)N(CCc4ccccc4)C(=O)[C@]3(Cc3ccc(C(F)(F)F)cc3)[C@H]21`, with “inactive”.
Regarding `COC(=O)CNC(=O)C1(C)C=CC2(CCCCC2)N1C(=O)OC` (stereo unspecified), the compound was classed as inactive.
Then `COC(=O)[C@@]1(Cc2ccc(F)cc2)[C@H]2c3cc(C(=O)N(C)C)n(Cc4nc5ccccc5[nH]4)c3C[C@H]2CN1C(=O)c1ccccc1`, with “inactive”; and `COC(=O)[C@@]1(Cc2ccc(OC)cc2)[C@H]2c3cc(C(=O)N4CCCC4)n(CCc4c[nH]c5ccccc45)c3C[C@H]2CN1C(=O)c1ccccc1`, with “inactive”; and `COC(=O)C1(C)C=CCN1C(=O)c1ccccc1` (stereo unspecified), with “inactive”.
As for `COC(=O)C1(Cc2ccccc2)C=C2C(=C(c3ccccc3)C(=O)C2C)CN1` (stereo unspecified), the entry is “inactive”; as for `COC(=O)[C@@]1(Cc2ccc(OC)cc2)[C@H]2c3cc(C(=O)N(C)C)n(Cc4ccc(Cl)c(C(F)(F)F)c4)c3C[C@H]2CN1C(=O)c1ccccc1`, “inactive”.
Then `COC(=O)[C@@]1(Cc2ccc(OC)cc2)[C@H]2c3cc(C(=O)N(C)C)n(Cc4ccc(C)o4)c3C[C@H]2CN1C(=O)c1ccccc1`, with “inactive”.
For `COC(=O)Cn1c(C(=O)N2CCCC2)cc2c1C[C@H]1CN(C(=O)c3ccccc3)[C@@](Cc3ccccc3)(C(=O)OC)[C@@H]21`, the result was inactive.
Then `C[Si](C)(C)C#Cc1ccccc1NC(=S)Nc1ccccc1`, with “inactive”; and `CCc1c2c(nc3ccc(OC)cc13)OC(CC)C2` (stereo unspecified), with “inactive”; and `COc1ccc(NC(=O)CCCCC#Cc2ccccc2)cc1`, with “inactive”.
Then `C[C@@H](C(=O)NCC1CC1)[C@@H]1C[C@@]1(C)[C@@H](NC(=O)OCc1ccccc1)c1ccccc1`, with “inactive”; and `COC(=O)[C@@]1(Cc2ccc(F)cc2)[C@H]2c3cc(C(=O)N(C)C)n(CCc4ccc(O)c(O)c4)c3C[C@H]2CN1C(=O)c1ccccc1`, with “inactive”; and `COC(=O)[C@@]1(Cc2ccc(F)cc2)[C@H]2c3cc(C(=O)N(C)C)n(CCO)c3C[C@H]2CN1C(=O)c1ccccc1`, with “inactive”.
Then `COC(=O)[C@@]1(Cc2ccc(OC)cc2)[C@H]2c3cc(C(=O)N4CCCC4)n(Cc4ccsc4Br)c3C[C@H]2CN1C(=O)c1ccccc1`, with “inactive”; and `COC(=O)[C@@]1(Cc2ccc(F)cc2)[C@H]2c3cc(C(=O)N4CCCC4)n(CC4CC4)c3C[C@H]2CN1C(=O)c1ccccc1`, with “inactive”.
In the case of `CCC/C=C(\CCC)C(NC(=O)c1ccco1)c1ccc(C(=O)OC)cc1` (stereo unspecified), the result was inactive.
Consider `CCCC[C@@H]1C[C@H]1C(NS(=O)(=O)c1cccc2cccnc12)c1ccc(-c2ccccc2)cc1` (stereo partly specified), for which the result was inactive.
As for `COCCn1c(C(=O)N2CCCC2)cc2c1C[C@H]1CN(C(=O)c3ccccc3)[C@@](Cc3ccc(OC)cc3)(C(=O)OC)[C@@H]21`, the compound was called inactive.
As for `COC(=O)[C@@]1(Cc2ccccc2)[C@H]2c3cc(C(=O)N(C)C)n(Cc4nc5ccccc5[nH]4)c3C[C@H]2CN1C(=O)c1ccccc1`, the entry is “inactive”; as for `COC(=O)[C@@]1(Cc2ccccc2)[C@H]2c3cc(C(=O)N4CCCC4)n(CCO)c3C[C@H]2CN1C(=O)c1ccccc1`, “inactive”.
